Bioassay records from PubChem.
This is a sample that favours compounds with a hit; in the whole collection about 2.4% have one here.
Cruzain Triton – inhibitors of Trypanosoma cruzi cruzain with detergent; hit rate 0.43% among 200,000; Potency, µM, inactives show max response, negative = inhibition, actives largely listed as inhibitors; purified cruzain, Z-FR-AMC fluorescence, 0.01% Triton; AID 1478; P25779;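 also: plate controls were neutral wells for no effect and buffer without enzyme for full effect; nearly all actives have a fitted effect of over 40% in size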
Target sequence (P25779 123-467 limits assumed): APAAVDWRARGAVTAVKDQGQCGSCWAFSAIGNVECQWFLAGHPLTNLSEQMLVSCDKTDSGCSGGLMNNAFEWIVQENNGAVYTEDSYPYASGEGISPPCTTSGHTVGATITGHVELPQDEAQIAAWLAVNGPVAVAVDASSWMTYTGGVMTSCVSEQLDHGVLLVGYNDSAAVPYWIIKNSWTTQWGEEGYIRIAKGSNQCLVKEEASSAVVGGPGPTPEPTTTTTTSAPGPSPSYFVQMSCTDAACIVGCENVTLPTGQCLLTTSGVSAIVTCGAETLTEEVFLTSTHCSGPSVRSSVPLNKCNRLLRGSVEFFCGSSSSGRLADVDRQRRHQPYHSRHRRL
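In this qHTS format, compounds are incubated with 1.5 nM cruzain for 15 min at room temperature before 2 uM Z-FR-AMC is added. Release of AMC is followed at 360/450 nm, and progress is taken as the 60 s fluorescence difference.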
Cruzain noTriton – cruzain (T. cruzi) inhibition without detergent; hit rate 2.3% among 200,000; P25779; purified cruzain, Z-FR-AMC fluorescence, no detergent; AID 1476; Potency, µM, for inactives: max response, negative = inhibition, usual class: inhibitors;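 also: plate controls were enzyme without inhibitor for no effect and buffer without enzyme for full effect; nearly all actives have a fitted effect of over 40% in size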
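Detergent-free condition (0.00005% Triton X-100) in acetate buffer pH 5.5 with DTT. 1.5 nM enzyme and compound were pre-mixed 15 min, then 2 uM Z-FR-AMC substrate added; reaction progress from fluorescence change between first and third reads (60 s).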
Active calls of the source: *; ? = inconclusive. Calls follow the shape of the dose curve; as a rule, active = well fitted curve in the direction sought with a large enough effect; inconclusive = small, poorly fitted or top-dose-only effect, or another doubt; inactive = no such curve, though single readings can be large; an effect the other way counts as inactive or inconclusive. Potency is read from the fitted curve at half-maximal effect.

SMILES	Cruzain Triton	Cruzain noTriton
Cc1coc2c(C)c3oc(=O)c(CC(=O)NCCc4ccc(Cl)cc4)c(C)c3cc12	0%	-5%
CN(C)c1ccc(C(CNC(=O)c2ccccc2Br)c2c[nH]c3ccccc23)cc1 (stereo not given)	-3%	25µM*
O=C(O)c1cc2cc(Cl)cc(Cl)c2oc1=O	-3%	?
Cc1ccc(NC(=O)CNc2ccc(Cl)cc2F)cc1	-3%	10%
CCOC(=O)CSc1nc2cc(OCC)ccc2cc1C#N	-9%	-16%
COCCCn1c(-c2ccco2)nc2ccccc2c1=O	-1%	4%
CCOC(=O)N1CCN(S(=O)(=O)c2cc(-c3nn4c(C)nnc4c4ccccc34)ccc2C)CC1	4%	-8%
Cc1ccc(C(=O)c2c(NC(=O)c3ccccc3C)sc(C)c2C)cc1	-1%	-24%
Cc1cccc(-n2c(O)c(C=NCc3cccnc3)c(=O)[nH]c2=O)c1C	2%	-7%
O=C(COC(=O)c1cc([N+](=O)[O-])ccc1NCc1ccccc1)NCc1ccccc1Cl	-5%	-84%
COc1ccc2c(c1[N+](=O)[O-])CCC/C2=N/OC(=O)c1cccc2ccccc12	-2%	20µM*
COc1ccc(C(C(=O)NC2CCCCC2)N(C(=O)c2sc(C)nc2C)c2ccc(OC)cc2)cc1 (stereo not given)	3%	?
O=C(Nc1ccc(CN2CCOCC2)cc1)c1ccc(-c2cc(Cl)ccc2Cl)o1	-19%	25µM*
COc1ccc(NCc2cc3cc4c(cc3n(CC(=O)Nc3cccc(F)c3)c2=O)OCO4)cc1	2%	?
O=C(Nc1ccccc1)Nc1nc(-c2ccc(Cl)cc2)cs1	2%	16µM*
COc1ccccc1N1CCN(C(=O)CSc2nc3ccccc3nc2Cc2ccc(C)cc2)CC1	-2%	10%
O=C(c1ccccc1)[C@H]1[C@H](c2ccccc2)[C@@]2(N=C(c3ccccc3)OC2=O)C2c3ccccc3C=NN21 (stereo not given in full)	-7%	10µM*
N#Cc1c(NC(=S)NC(=O)c2ccccc2)sc2c1CCCC2	-3%	-24%
COC(=O)c1cc(-c2ccc(Br)cc2)on1	1%	-14%
O=C(Nc1nnc(CSCc2ccc(F)cc2)s1)c1ccc([N+](=O)[O-])cc1	-4%	25µM*
CCOc1ccc(NC(=O)c2oc3ccccc3c2NC(=O)c2cc(C)cc(C)c2)cc1	-1%	1%
O=S(=O)(Nc1nc2ccccc2nc1Nc1ccc2c(c1)OCCO2)c1cccs1	-5%	25µM*
O=[N+]([O-])c1cc(S(=O)(=O)N2CCCC2)ccc1NN=C1CCCCC1	1%	19%
Cc1ccc(S(=O)(=O)c2cc3c(=O)n4cc(C)ccc4nc3n(CC3CCCO3)c2=N)cc1 (stereo not given)	4%	16%
Cc1cc(C)nc(NC(=NCCc2c[nH]c3ccccc23)NC(=O)c2ccco2)n1	-3%	?
SMILES	Cruzain Triton	Cruzain noTriton
COc1ccc(NC(=O)COc2ccc(N(C)S(=O)(=O)c3ccc(C)cc3)cc2)cc1	0%	15%
O=C(OCc1ccc(F)cc1Cl)c1ccccn1	0%	0%
CN(C)C(=O)COc1ccc2cc(-c3ccccc3)c(=O)oc2c1	28µM*	?
COc1cc(NC(=S)NC(=O)c2ccccc2C)ccc1NC(=O)c1cccs1	1%	-21%
CC(=O)Nc1ccc(C(=O)NNC(=O)c2cccs2)cc1	4%	3%
COc1ccc(CCNC(=O)c2[nH]c(C)c(C(C)=O)c2C)cc1	-4%	1%
CCCCc1ccc(NC(=O)COc2ccc(C(=O)Nc3ccccc3OC)cc2)cc1	-6%	-10%
CC(=O)c1nn(-c2cccc(Br)c2)cc1C(=O)c1ccc2ccccc2c1	4%	10µM*
CC1=CC2=NC(=O)/C(=C\c3cccn3CCOc3ccc(C)c(C)c3)C(=N)N2O1	-6%	2%
COc1cc(NC(=O)c2ccc(Cl)cc2Cl)ccc1-c1cc2ccccc2oc1=O	1%	20µM*
O=C1N/C(=N/N=C/c2ccccc2)SC1(c1ccccc1)c1ccccc1	1%	4µM*
COc1cccc(C(=O)Nc2ccc(Cl)c(-c3nc4ccccc4[nH]3)c2)c1	-5%	?
NC(=S)N/N=C\c1ccccc1OCc1ccccc1	3.2µM*	1.3µM*
Cc1ccc2cc(C#N)c(SCC(=O)NNC(=O)Cc3ccccc3)nc2c1	-3%	10µM*
COC(=O)C1=C(C)NC(=O)C1(NC(=O)CN1CCCC1=O)C(F)(F)F (stereo not given)	0%	2%
O=S(=O)(Nc1ccc(O)c(Sc2nc3ccccc3s2)c1)c1cccc2ccccc12	-6%	-6%
COc1ccccc1NC(=O)c1ccc(CN2C(=O)C(C)=C(c3ccc(C)c(C)c3)S2(=O)=O)cc1	-4%	32µM*
Cc1cccc(N2CCN(C(=O)c3cc4c(=O)n(C)c5ccccc5c4n3C)CC2)c1C	-3%	-4%
COc1ccc(S(=O)(=O)NNC(=O)c2cc3c4ccccc4n(C)c3s2)cc1	-11%	-21%
O=C(COC(=O)/C=C/c1ccc(Cl)cc1Cl)Nc1cc(C(F)(F)F)ccc1N1CCOCC1	-3%	13µM*
CC(C)COc1ccc(C(=O)Nc2cc3nn(-c4ccccc4)nc3cc2Cl)cc1	0%	-5%
Cc1csc2nc(COc3ccccc3NC(=O)c3ccco3)cc(=O)n12	4%	-1%
O=C(NC(=S)Nc1ccc(N2CCCCC2)cc1)c1ccc2c(c1)OCCO2	-4%	25µM*
CC(C)(C)n1nnnc1CN(Cc1cccnc1)Cc1ccccc1Cl	3%	3%
Cc1ccc2cc(CN(Cc3ccc4c(c3)OCO4)Cc3nnnn3Cc3ccco3)c(=O)[nH]c2c1C	-1%	32µM*
SMILES	Cruzain Triton	Cruzain noTriton
COC(=O)Cn1c2c(c3cc(C)ccc31)CCCC2	-5%	-4%
CN(C)c1nc(Nc2ccccc2)nc(N(C)C)n1	-3%	2%
CS(=O)(=O)N(Cc1ccccc1)c1ccccc1C(=O)O	5%	-3%
COC(=O)c1ccc(N=NN2CCOCC2)cc1	-6%	9%
COC(=O)c1cc(=O)n(CCc2ccc(OC)cc2)c(=Nc2ccc(F)c(Cl)c2)s1	0%	-20%
COc1cc(/C=C(\C#N)c2nc3ccccc3[nH]2)c([N+](=O)[O-])cc1OCc1ccccc1	-5%	32µM*
O=C(O)CCCC/C=C\C[C@@H](O)/C=C/C=C/C=C\[C@@H](O)CCCC(=O)O	13µM*	4µM*
COc1ccc(-c2n[nH]c(C)c2-c2cnn(-c3ccccc3)c2)c(O)c1	-13%	-4%
CC(=O)Nc1ccc(-c2cc(-c3ccc(NC(C)=O)cc3)nc(-c3ccccc3)n2)cc1	-5%	16µM*
Cc1ccc(C)c(N2CCN(S(=O)(=O)c3cc(C(=O)Nc4cc(Cl)cc(Cl)c4)ccc3F)CC2)c1	0%	-12%
O=C(NCc1ccccc1)c1cc(=O)nc2sc(-c3ccccc3)nn12	-4%	9%
O=S(=O)(c1ccc(-c2nnc(SCc3nnc(-c4ccccc4)o3)o2)cc1)N1CCCC1	0%	?
Cc1ccc(C(NC(=O)/C=C\c2ccc3c(c2)OCO3)C(=O)Nc2ccc3c(c2)OCO3)cc1 (stereo not given)	-3%	32µM*
CCOc1ccc(C(=O)c2c(N)c(-c3nc(-c4ccc(OCC)cc4)cs3)c3ccccn23)cc1	-2%	-19%
Cc1cccc(Nc2ccccc2)c1	1%	-7%
CC1CCCCC1NC(=O)CN1C(=O)NC(C)(c2ccc(OC(F)F)cc2)C1=O (stereo not given)	2%	12%
Cc1cccc(NC(=O)c2cc(S(=O)(=O)c3ccccc3)ccc2Cl)c1	-5%	-2%
COc1ccc(Cl)cc1NC(=O)COC(=O)CNC(=O)c1ccc([N+](=O)[O-])c(C)c1	20µM*	?
